This is a sample that favours compounds with a hit; in the whole collection about 21% have one here.
AMA1 RON2 block: qHTS for Inhibitors of AMA1-RON; Towards Development of Antimalarial Drug Lead: Primary Screen; Plasmodium falciparum AMA1 (3D7) - RON2 peptide interaction; AlphaScreen AMA1-biotinylated RON2 peptide binding; Potency, µM (doses to about 58.2 µM), inactives show at the top dose activity change, negative = inhibition, hits mostly inhibitors; 360,000 tested, 0.2% active;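 note: potency is the fitted concentration of half-maximal effect; 0% = vehicle wells and -100% = peptide control; nearly all actives have a fitted effect of over 45% in size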
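AMA1 (3D7) with his tag at 25 nM final met compounds first, then biotinylated RON2 peptide at 25 nM; detection used donor plus acceptor beads, 10 µg/mL apiece, read by AlphaScreen after 30 min at room temperature.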
HCV inhibitor: qHTS Assay for Inhibitors of Hepatitis C Virus (HCV); Huh7.5.1 HCVcc-Cre infection, luciferase reporter, 44 h; Potency, µM (top dose mostly 41.8 µM), without a hit: at the top dose activity change, negative = inhibition, hits mostly inhibitors; 340,000 tested, 3.4% active; note: potency is the fitted concentration of half-maximal effect; % is set by controls: 0 for no effect and ±100 for the full control effect
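After 44 h co-culture of compound, cells and HCVcc-Cre (~0.5 moi), substrate is added for 15 min at room temperature and luciferase measured over 15 sec. Cells were seeded at 1,000/well and pre-cultured 4 h.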
Cycloheximide cs: Cycloheximide Counterscreen for Small Molecule Inhibitors of Shiga Toxin; cell reporter, cycloheximide protein synthesis inhibition counterscreen; max response, %; 300,000 tested, 12% active; AID 2314, 2010; in the data active = max response mostly above about 13%, no sharp cut-off; inactive = mostly below about 14%; note: read at 38.3 µM for the half of the compounds with a filed dose; 0% is about no effect
Shiga inhibitor: A qHTS for Small Molecule Inhibitors of Shiga Toxin; Vero cells, Shiga toxin protein synthesis inhibition reporter; 290,000 tested, 9.2% active; inhibition, % at 38.7 µM; AID 2315, 2010; in the data active = inhibition mostly above about 28%, no sharp cut-off; inactive = mostly below about 43%; note: 0% is about no effect
Pf growth 48h: Primary qHTS for delayed death inhibitors of the malarial parasite plastid, 48 hour incubation; 310,000 tested, 5.9% active; Potency, µM (doses to about 28.7 µM), inactives show at the highest dose activity change, negative = inhibition, hits mostly inhibitors; P. falciparum luciferase growth in erythrocytes, 48 h; AID 504832, 2011; note: potency is the fitted concentration of half-maximal effect; % is set by controls: 0 for no effect and ±100 for the full control effect
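Compounds are pin-transferred into medium, infected erythrocytes (2% hematocrit, 0.1% parasitemia final) are added, and plates sit one parasite generation at 37 C in 5% CO2. Detection reagent is then added and luminescence measured.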
Pf growth 96h: Primary qHTS for delayed death inhibitors of the malarial parasite plastid, 96 hour incubation | P. falciparum luciferase reporter growth, 96 h | Potency, µM (top dose mostly 28.7 µM), for the others: at the top dose activity change, negative = inhibition, actives largely listed as inhibitors | 320,000 tested, 6.9% active | AID 504834, 2011; note: potency is the fitted concentration of half-maximal effect; % is set by controls: 0 for no effect and ±100 for the full control effect
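Delayed-death screen, second-generation endpoint: infected erythrocytes, 2% hematocrit, 0.05% parasitemia final; 96 hours at 37 C, 5% CO2; luciferase detection reagent; luminescence decrease equals reduced growth.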
Active calls of the source: *; i = inactive; ? = inconclusive; . = not tested or not shown; + = active, no number; [ ] = dose if it differs, or a comment. Unless noted, calls come from the whole dose curve; as a rule, active = well fitted curve in the direction sought with a large enough effect; inconclusive = small, poorly fitted or top-dose-only effect, or another doubt; inactive = no such curve, though single readings can be large; an effect the other way counts as inactive or inconclusive.

SMILES	AMA1 RON2 block	HCV inhibitor	Cycloheximide cs	Shiga inhibitor	Pf growth 48h	Pf growth 96h
CCN(CC)S(=O)(=O)c1ccc(-c2nnc(SCc3nnc(-c4ccccc4)o3)o2)cc1	5.2%	-4.2%	-5.7	-15.4	-0.2%	3.7µM*
O=C(NCCc1ccccc1)c1cc2ncc(Br)cn2n1	-19.9%	9.8%	26.4*	45.9	34.2%	.
Cn1c(Cn2c(=O)sc3ccccc32)nnc1SCC(=O)N1CCc2ccccc21	-4.1%	19.6%	-2.6	-3.0	5.3%	5.22µM*
CC(=O)c1c(C)[nH]c(C(=O)OCC(=O)Nc2cccc(S(=O)(=O)N(C)C)c2)c1C	25.6%	6.31µM*	-4.9	-16.5	?	?
C(=N\Nc1nc2ccccc2[nH]1)/c1ccc2c(c1)OCO2	0.9%	-21.0%	35.2*	87.5*	0.465µM*	?
COCCNC(=O)C1CCCN(S(=O)(=O)c2c(C)noc2/C=C/c2cccs2)C1 (stereo unspecified)	-7.6%	-11.3%	0.1	7.2	-18.8%	-2.5%
Cc1c(NS(=O)(=O)c2cc(C(=O)NCc3cccnc3)cc(Cl)c2Cl)c(=O)n(-c2ccccc2)n1C	3.5%	-8.0%	.	.	11.7µM*	?
COc1ccccc1N1CCNC(C)C1=O (stereo unspecified)	-5.2%	6.6%	-1.4	.	45.6%	?
Cc1ccn2c(Nc3ccc4c(c3)OCO4)c(-c3ccc(O)cc3)nc2c1	-24.8%	-15.2%	10.9	41.0	?	11.7µM*
CN(CCc1ccccc1)C(=O)c1cccc(NC(=O)Cc2cccc(NC(=O)C3CCCN(S(=O)(=O)c4cccc([N+](=O)[O-])c4)C3)c2)c1 (stereo unspecified)	-5.8%	10µM*	.	.	.	.
CN1CCN(c2ccc(S(=O)(=O)N3CCCCC3)cc2NC(=O)c2ccc3ccccc3c2)CC1	-26.0%	?	-1.7	13.5	9.28µM*	9.28µM*
CCOC(=O)C1CCCN(C(=O)C2(c3ccc(Cl)cc3)CCCC2)CC1 (stereo unspecified)	14.6%	.	.	.	.	.
C(=N\Nc1nc(Nc2ccccc2)nc(Nc2ccccc2)n1)/c1cccnc1	31.1%	?	4.9	36.3	3.29µM*	-2.3%
COc1ccccc1CNC(=O)CCCc1nnc2n(C)c(=O)c3sccc3n12	6.9%	-4.5%	-4.1	-8.4	14.2%	-17.0%
COc1ccc(C2=Nn3c(nnc3-c3ccc(OC)cc3OC)SC2)cc1	.	.	-4.0	-5.1	.	.
CCOc1ccc(CCNC(=O)/C=C/c2ccco2)cc1OCC	-14.9%	?	6.2	4.0	-11.8%	?
Cc1cccn2c(NCc3ccc4c(c3)OCO4)c(-c3ccc(O)cc3)nc12	-0.8%	-24.2%	10.7	-11.9	4.15µM*	i
COCCCn1c(=O)c2ccccc2n(CC(=O)N2CCCc3ccccc32)c1=O	12.3%	7.2%	-8.0	-10.8	?	-0.7%
CC(=O)N1CCc2cc(S(=O)(=O)NC(C(=O)NCc3ccccc3)C(C)C)ccc21 (stereo unspecified)	8.0%	15.5%	-3.5	1.0	-17.3%	.
COc1cc(/C=N\NC(=O)c2ccc(-c3ccccc3)cc2)cc(OC)c1OC(C)=O	49.8%	?	18.5	3.4	?	?
CC(C)OCCCN1CN(S(=O)(=O)c2ccc(Cl)cc2)c2nc3ccccc3nc21	7.2%	-14.9%	17.5*	11.3	?	?
CCOC(=O)C1(Cc2ccccc2C)CCCN(C(=O)c2ccoc2)C1 (stereo unspecified)	-25.0%	21.1%	44.4*	71.2*	?	?
O=S(=O)(c1ccc(Cl)cc1)N1CCCc2ccccc21	33.1%	?	-2.6	.	-5.3%	34.8%
Cc1ccc(S(=O)(=O)N2CCC(C(=O)NC3CCCCCC3)CC2)cc1	-1.5%	-7.1%	-3.4	29.1	-17.9%	-37.6%
Cc1ccc(C)c(C(=O)Nc2cc(C)nn2-c2nc(C)cc(C)n2)c1	-10.1%	?	-5.8	16.7	13.1µM*	?
SMILES	AMA1 RON2 block	HCV inhibitor	Cycloheximide cs	Shiga inhibitor	Pf growth 48h	Pf growth 96h
Cc1ccc(C(=O)Nc2nc3ccc(S(C)(=O)=O)cc3s2)o1	4.1%	3.2%	34.1*	43.8*	233.3%	355.6%
CCc1nn(CC(=O)NC(C)CCc2ccccc2)c(=O)c2cc3occc3n12 (stereo unspecified)	16.3%	?	-8.6	-7.2	16.2%	-5.2%
O=C(O)c1ccc(CNC(=O)C23CC4CC(CC(C4)C2)C3)cc1	4.1%	10.1%	-2.7	18.3	-1.5%	29.4%
CC(=O)Nc1ccc(S(=O)(=O)N2CCN=C2c2ccccc2)cc1	-3.4%	-3.0%	0.1	-16.8	-19.0%	14.7µM*
CC1=C(C(=O)N(C(C)C)C(C)C)CC(CC(=O)NC2CCCC2)C(=O)N1Cc1ccc(F)cc1 (stereo unspecified)	6.9%	.	.	.	.	.
CC(=O)Nc1ccc(SCCN2CCN(CCc3ccccc3)CCC2=O)cc1	.	.	8.8	18.4	.	.
COc1cccc(OC)c1OCCOc1ccc(C(=O)c2ccccc2)cc1	8.4%	?	-2.8	20.9	3.3%	0.37µM*
COc1cccc(-n2c(SC)nnc2-c2c[nH]c3ccccc23)c1	13.5%	-24.0%	-3.0	-5.3	.	4.65µM*
COc1cc(C2Nc3ccc4ncccc4c3C3=C2C(=O)CCC3)cc(OC)c1OC (stereo unspecified)	2.3%	-3.4%	2.5	13.9	?	0.8%
CN1CCN(CCOc2cccc(Cl)c2)CC1	-4.4%	-19.0%	7.7	8.2	67.9%	10.4µM*
CCCCNC(=O)C1C(c2ccc(C(F)(F)F)cc2)=Nc2ccccc2N1C(=O)c1cccc2ccccc12 (stereo unspecified)	5.6%	.	.	.	.	.
CC(C)c1onc(C(=O)NCc2ccccn2)c1[N+](=O)[O-]	23.9%	26.0%	10.1	-3.5	?	2.4%
O=C(NCCc1ccccn1)c1cncc(Br)c1	-2.7%	8.4%	19.6*	37.1	62.4%	70.3%
CN(CC(=O)c1c(N)n(C)c(=O)n(C)c1=O)c1ccccc1	16.7%	4.3%	-1.8	5.5	-9.3%	1.2%
Cc1cc(C)c(C(=O)CSc2nnc(C)c(=O)[nH]2)cc1C	8.6%	17.3%	48.0*	95.4*	1.0%	-11.1%
C[C@H](CO)N1C[C@H](C)[C@@H](CN(C)S(=O)(=O)c2cn(C)cn2)Oc2ccc(NC(=O)Cn3cnnn3)cc2C1=O	10.5%	0.7%	.	.	.	.
COc1ccc(S(=O)(=O)N2CCC(C(=O)Nc3nccs3)CC2)cc1	0.7%	-12.8%	41.9*	101.4*	23.8%	20.9%
Nc1nccnc1C(=O)OCC(=O)Nc1cccc(S(=O)(=O)N2CCCCC2)c1	10.6%[11.6 µM]	1.1%	-3.3	-8.3	5.3%	?
COCCNC(=O)C1CCCN(C(=O)COCc2ccccc2)CC1 (stereo unspecified)	-2.6%	.	.	.	.	.
NS(=O)(=O)c1ccc(N=Nc2c(=O)[nH]n3c(=O)c4c([nH]c23)CCCC4)cc1	39.2%	?	-2.5	7.4	?	2.33µM*
CC1(NC(=O)c2cccc(S(=O)(=O)N3CCN(c4ccc(F)cc4)CC3)c2)CCS(=O)(=O)C1 (stereo unspecified)	0.0%	-4.6%	.	.	?	?
CCC(CC)c1nnc(NC(=O)CSCC(=O)Nc2cc(C)on2)s1	17.7%	11.1%	.	.	-1.0%	?
CCOC(=O)C1CCCN(Cc2nc(CC3CC3)no2)C1 (stereo unspecified)	-15.9%	11.0%	12.1	46.1	31.8%	3.5%
